PubChem BioAssay (EPA / NIEHS)
Records with an inconclusive call do not appear. The source made the active and inactive calls. How the source made its calls: active means hit-call score of the fitted dose curve at least 0.9, where 1 is the maximum; inconclusive means response in the unintended direction; inactive means score below 0.9.

The compounds below were run against Estrogen receptor (Homo sapiens) (UniProt P03372) (assay: CCTE_Deisenroth_AIME_384WELL_LUC_Active: CCTE's 384-well Estrogen Receptor Transactivation Assay with AIME metabolic competence (ERTA luciferase; metabolism positive), Deisenroth Lab (AID 2284030)).
Chain of Estrogen receptor (Homo sapiens) (P03372 whole entry, looked up): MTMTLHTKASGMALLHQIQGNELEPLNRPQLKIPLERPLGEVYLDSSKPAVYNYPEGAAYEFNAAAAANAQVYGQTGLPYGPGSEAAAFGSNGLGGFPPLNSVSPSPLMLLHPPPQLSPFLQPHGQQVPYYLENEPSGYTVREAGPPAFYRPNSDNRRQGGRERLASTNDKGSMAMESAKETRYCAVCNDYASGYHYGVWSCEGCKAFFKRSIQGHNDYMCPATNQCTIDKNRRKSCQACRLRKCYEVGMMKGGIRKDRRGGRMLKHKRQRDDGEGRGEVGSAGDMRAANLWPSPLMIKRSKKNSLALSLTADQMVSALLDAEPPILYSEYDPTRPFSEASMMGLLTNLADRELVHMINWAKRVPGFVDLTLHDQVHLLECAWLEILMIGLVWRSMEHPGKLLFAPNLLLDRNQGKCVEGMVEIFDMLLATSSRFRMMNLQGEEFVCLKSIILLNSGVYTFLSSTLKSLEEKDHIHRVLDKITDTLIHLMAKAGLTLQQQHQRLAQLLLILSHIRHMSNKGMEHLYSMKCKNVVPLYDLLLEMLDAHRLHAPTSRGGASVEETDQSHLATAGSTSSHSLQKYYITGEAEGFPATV
In short: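 Chemicals (10-point, 0.002-200 uM) were first incubated 2 hours with alginate-immobilized induced male Sprague Dawley rat liver S9. The conditioned medium was then applied to VM7Luc4E2 cells for 24 hours, with ER luciferase induction read by luminescence relative to 17beta-estradiol.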

| Compound | outcome |
| --- | --- |
| CC(=O)OCc1ccccc1 | inactive |
| CCCCC/C=C\C/C=C\CCCCCCCC(=O)O | inactive |
| C=C1C[C@H]2[C@@H]3C=C(C)C4=CC(=O)CC[C@]4(C)[C@H]3CC[C@]2(C)[C@@]1(OC(C)=O)C(C)=O | inactive |
| O=C(Oc1ccccc1)c1ccccc1O | inactive |
| C=C(C)C1CC=C(C)CC1 (stereo unspecified) | inactive |
| CCOC(=O)C1=NOC(c2ccccc2)(c2ccccc2)C1 | inactive |
